Some test systems named below: HCT-15 colon; HT29 colon; SNB-75 CNS; SNB-19 CNS; U251 CNS; PC-3 prostate; SK-MEL-5 melanoma; UACC-62 melanoma; LOX IMVI melanoma; SK-MEL-28 melanoma; SK-MEL-2 melanoma; SN12C renal; UO-31 renal; TK-10 renal; ACHN renal; CAKI-1 renal; A498 renal; CCRF-CEM leukemia; MOLT-4 leukemia; EKVX NSCLC.
Test in all cases: NCI-60 one-dose screen, 48 h (100 = growth as untreated, 0 = no growth, -100 = all killed)
Holding throughout (conditions): 10 µM unless noted

Values joined by “and” are separate entries in the source; they are usually repeats but may differ in a detail not shown here. Identical values can stand only once. Compounds without any hit were thinned out: in the full panel of roughly 83,000, 20% have a hit.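 In brief: 96-well plates, 48 h treatment, single concentration, percent growth endpoint.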 Unmarked numbers belong to inactive results. Active and inactive are the calls of the source. How the source made its calls: active means growth percent below 10; inactive means the rest.

With `CCCO/N=C/c1ccccn1`, the growth in the assay with HCT-15 colon was 106% and 103%; in the assay with HT29 colon, 96.8% and 93.4%; in the assay on SNB-75 CNS, 85.2% and 85.5%; in the assay on SNB-19 CNS, 97.8% and 105%; with U251 CNS, 103% and 101%; with PC-3 prostate, 117% and 96.1%. Also, the growth with SK-MEL-5 melanoma was 104% and 108%; in the assay with UACC-62 melanoma, 99.2% and 108%; in the assay with LOX IMVI melanoma it was 108% and 98.5%; in the assay with SK-MEL-28 melanoma it was 107% and 99.4%; in the assay with SK-MEL-2 melanoma it was 116% and 94.7%; with SN12C renal it was 94.1% and 108%. For the same molecule, the growth was 89.5% and 93% in the assay with UO-31 renal; 112% and 89.3% with TK-10 renal; 104% and 100% in the assay with ACHN renal; 109% with CAKI-1 renal; 101% and 117% with A498 renal; 80.9% and 105% in the assay with CCRF-CEM leukemia. Further, in the assay on MOLT-4 leukemia, the growth was 124% and 102%.
Take `Cc1ccc(NC(=O)N/C(N)=N/c2nc(=O)c3ccccc3s2)cc1`: the growth in the assay on HCT-15 colon is 104%; in the assay on HT29 colon it was 103%; in the assay on SNB-75 CNS it was 83.1%; in the assay with SNB-19 CNS it was 93%; in the assay with U251 CNS it was 99.7%; in the assay with PC-3 prostate it was 101%. The growth in the assay with SK-MEL-5 melanoma was 93.4%; with UACC-62 melanoma, 83%; in the assay with LOX IMVI melanoma it was 104%; in the assay on SK-MEL-28 melanoma it was 102%; in the assay on SK-MEL-2 melanoma, 106%; with EKVX NSCLC it was 93.7%. Further, the growth with SN12C renal was 93.8%; in the assay on UO-31 renal, 90.4%; with TK-10 renal, 116%; in the assay with CAKI-1 renal, 86.9%; with A498 renal, 63%; with CCRF-CEM leukemia it was -23% (active). Further, the growth in the assay with MOLT-4 leukemia was 99.8%.
As for `Cc1ccc(/C=C(\C#N)c2cc3ccccc3[nH]2)cc1`, the growth in the assay with HCT-15 colon is 27.1%; with HT29 colon, 13%; in the assay with SNB-75 CNS, 54.1%; with SNB-19 CNS, 55.4%; in the assay on U251 CNS, 38%; in the assay with PC-3 prostate, 71.1%. In addition, the growth with SK-MEL-5 melanoma is 52%; in the assay with UACC-62 melanoma it was 22.7%; in the assay on LOX IMVI melanoma, 43.4%; with SK-MEL-28 melanoma it was 72.1%; in the assay with EKVX NSCLC, 74.7%; with SN12C renal, 50.3%. Also, the growth in the assay on UO-31 renal was 69.8%; in the assay on TK-10 renal it was 82.6%; in the assay with ACHN renal, 85.6%; in the assay on CAKI-1 renal it was 45.6%; with A498 renal, 57.2%; with CCRF-CEM leukemia it was 46%. Besides, the growth in the assay with MOLT-4 leukemia was 30.6%.
With `CC1=C2[C@@H](CC1)[C@]1(C)O[C@@](C(C)C)(C[C@H]1OC(=O)CO)[C@H]2OC(=O)C1CC1c1ccccc1` (stereo partly specified), the growth is 96.8% in the assay with HCT-15 colon; 75% with HT29 colon; 102% with SNB-75 CNS; 88.5% in the assay on SNB-19 CNS; 79.6% with U251 CNS; 62.6% with PC-3 prostate. Also, the growth with SK-MEL-5 melanoma is 95%; in the assay with UACC-62 melanoma, 53.3%; in the assay with LOX IMVI melanoma it was 77%; in the assay with SK-MEL-28 melanoma, 114%; with SK-MEL-2 melanoma it was 75.8%; with SN12C renal, 61.5%. The growth with UO-31 renal is 54.2%; with TK-10 renal, 88%; in the assay with ACHN renal, 43.1%; with CAKI-1 renal it was 74.1%; in the assay on CCRF-CEM leukemia, 96.1%; in the assay on MOLT-4 leukemia, 75.6%.
`Cc1ccc(/C=C/c2c(C(=O)/C=C/c3ccccc3)c(C)nc3ccccc23)cc1`: the growth was -24.6% (active) in the assay on HCT-15 colon; 0.173% (active) with HT29 colon; 29% with SNB-75 CNS; 15.7% in the assay on SNB-19 CNS; -5.93% (active) in the assay on U251 CNS; 31.3% in the assay on PC-3 prostate. The growth with SK-MEL-5 melanoma was 32.3%; with UACC-62 melanoma, 29.2%; in the assay on LOX IMVI melanoma, -79.4% (active); in the assay with SK-MEL-28 melanoma, 24.3%; with EKVX NSCLC, 46.5%; with SN12C renal, 36.9%. Besides, the growth in the assay on UO-31 renal was 18.4%; in the assay with TK-10 renal, 29.3%; with ACHN renal, 8.19% (active); in the assay on CAKI-1 renal, 22.3%; with A498 renal, 59.3%; with CCRF-CEM leukemia, 5.43% (active). In addition, the growth in the assay with MOLT-4 leukemia was 6.13% (active).
For `[Cu+].[NH-][C@H]1C[N-]C(=O)[C@H]([C@H]2CCN=C(N)N2)[N-]C(=O)/C(=C\NC(N)=O)[N-]C(=O)[C@H](CNC(=O)C[C@@H](N)CCCN)[N-]C(=O)[C@H](CO)[N-]C1=O`, the growth with HCT-15 colon is 100%; in the assay with HT29 colon it was 104%; in the assay on SNB-75 CNS, 88.2%; with SNB-19 CNS it was 103%; in the assay with U251 CNS, 101%; in the assay with PC-3 prostate, 96%. For the same molecule, the growth was 109% in the assay with SK-MEL-5 melanoma; 92.1% in the assay on UACC-62 melanoma; 98.7% in the assay on LOX IMVI melanoma; 110% in the assay with SK-MEL-28 melanoma; 109% in the assay with EKVX NSCLC; 103% in the assay with SN12C renal. The growth was 86.8% in the assay on UO-31 renal; 98.1% with TK-10 renal; 108% in the assay with ACHN renal; 87.8% in the assay on CAKI-1 renal; 99.9% in the assay on CCRF-CEM leukemia; 102% with MOLT-4 leukemia.
On to `COc1cc(/C=C2/C=C(c3ccc(C(C)(C)C)cc3)N(CCc3ccc(S(N)(=O)=O)cc3)C2=O)cc(OC)c1OC`, for which the growth with HCT-15 colon is 30.3%; in the assay with HT29 colon, 8.93% (active); with SNB-75 CNS, 65.9%; in the assay on SNB-19 CNS, 69%; with U251 CNS it was 41.7%; with PC-3 prostate, 8.07% (active). For the same molecule, the growth in the assay with SK-MEL-5 melanoma is 32.1%; with UACC-62 melanoma it was 59%; with LOX IMVI melanoma, 42.2%; with SK-MEL-28 melanoma, 61.9%; in the assay with EKVX NSCLC, 51.3%; in the assay on SN12C renal, 64.7%. In addition, the growth was 37.1% in the assay with UO-31 renal; 82.1% in the assay with TK-10 renal; 49.5% with ACHN renal; 71.6% in the assay on CAKI-1 renal; 82.4% with A498 renal; 29.3% in the assay with CCRF-CEM leukemia. The growth in the assay with MOLT-4 leukemia is 16.3%.

The record behind these values is PubChem BioAssay (NCI).
